Assay outcomes as filed in PubChem BioAssay.
This is a sample that favours compounds with a hit; in the whole collection about 3.9% have one here.
AHR activator: human AHR activation; AID 2796; P35869; activation, % at 5 µM; 320,000 compounds, 2.5% hits; AHR-responsive luciferase reporter cells, luminescence; in the data active = activation above about 47%
Yeast superoxide: yeast age-related superoxide inhibition as caloric restriction mimetic; S. cerevisiae aged cells, superoxide DHE fluorescence; stronger effect = lower value; superoxide response (% of plate mean), % at 10 µM; 330,000 compounds, 0.18% hits;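 active = superoxide response under a set limit, about three screen SD below normal, cut at about 65% in these data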;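 note: yeast aged for seven days with compound at 30 °C before DHE staining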
PLCb3 inh: inhibitors of human phospholipase C beta3 | inhibition, % at 12.2 µM | 370,000 compounds, 0.18% hits | Purified PLC-beta3, fluorogenic substrate, fluorescence | AID 720704; in the data active = inhibition above about 11%
HGIII-sPLA2 inh: Inhibits HGIII-sPLA2 liposome hydrolysis, primary screen | Q9NZ20 | inhibition, % at 12.2 µM | QFRET BODIPY PC-A2 liposome hydrolysis, fluorescence | 370,000 compounds, 0.56% hits;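 active = inhibition above mean plus 3 SD of compounds lying within the high and low control bounds, cut at about 19% in these data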
Target sequence (Q9NZ20 whole entry, looked up): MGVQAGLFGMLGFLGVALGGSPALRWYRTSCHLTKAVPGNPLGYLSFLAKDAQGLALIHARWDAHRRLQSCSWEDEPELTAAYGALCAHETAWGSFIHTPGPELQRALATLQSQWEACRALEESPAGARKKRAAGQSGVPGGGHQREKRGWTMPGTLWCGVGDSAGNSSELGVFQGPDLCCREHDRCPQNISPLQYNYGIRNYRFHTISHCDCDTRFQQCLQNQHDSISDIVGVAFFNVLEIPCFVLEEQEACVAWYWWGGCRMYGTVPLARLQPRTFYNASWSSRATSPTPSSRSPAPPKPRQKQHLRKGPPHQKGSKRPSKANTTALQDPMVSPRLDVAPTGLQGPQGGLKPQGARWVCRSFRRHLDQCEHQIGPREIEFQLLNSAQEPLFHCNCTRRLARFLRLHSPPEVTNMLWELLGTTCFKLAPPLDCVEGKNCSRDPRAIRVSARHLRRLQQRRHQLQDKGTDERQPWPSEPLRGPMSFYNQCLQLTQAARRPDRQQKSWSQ
PLC-gamma1 inh: PLC-gamma1 (human) inhibition, primary screen; P19174; purified PLC-gamma1, fluorogenic substrate, fluorescence; inhibition, % at 12.2 µM; 370,000 compounds, 0.84% hits; AID 720700; in the data active = inhibition above about 9.5%
HIF activator: HIF pathway transcriptional activation; U2OS HRE-luciferase reporter, luminescence; normalized: DMSO 0%, desferrioxamine 100%; activation, % at 7.5 µM (by protocol); 300,000 compounds, 0.32% hits; AID 1910;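 active = mean activation of at least 10% of the iron chelator positive control signal, with at least half of replicates also reaching 10%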
Large screens that a line does not name were inactive.

CCCCN(C(=O)NC(=O)Nc1ccccc1OC)S(C)(=O)=O	AHR activator 58
COc1ccccc1-c1cc(C(F)(F)F)nc(S(=O)(=O)CCCC(=O)NCc2ccc(F)cc2)n1	HIF activator 26
O=C(O)C(=O)/C(=C\c1ccsc1)c1ccc2ccccc2n1	AHR activator 77
C[C@@H]1CN(c2ccc(N3CCN(C(=O)OC(C)(C)C)C[C@@H]3C)cc2C#N)C[C@H](C)O1	none (no result: AHR activator, Yeast superoxide, HIF activator)
CCCCOc1ccc(C(=O)n2ccc3ccc(-c4ccc5ccn(Cc6ccccc6)c5c4)cc32)cc1	none (no result: AHR activator, Yeast superoxide, HIF activator)
CCS(=O)(=O)N1CCN(C(=O)c2ccc3nc(C)c(N(C)C(=O)CCc4ccccc4)n3c2)CC1	none (no result: AHR activator, Yeast superoxide, HIF activator)
COc1ccc(-c2ccc(/C=C(\NC(=O)c3ccccc3)C(=O)N3CCOCC3)o2)cc1	AHR activator 76.9
O=C1c2cccc3c([N+](=O)[O-])ccc(c23)C(=O)N1CCc1ccccn1	none
CCOC(=O)Cc1csc(NC(=O)CCc2ccccc2)n1	none
Cc1ccc(NN=C2c3ccccc3-c3ccccc32)cc1	AHR activator 67.9
Cc1cc(NC(=O)c2ccccc2)n(-c2nc3ccccc3[nH]2)n1	HIF activator 24.2
CSc1nncn1/N=C/c1ccc2c(c1)OCO2	AHR activator 51
CCCc1cc(=O)[nH]c(SCC(=O)Nc2cc(S(=O)(=O)N3CCCCC3)ccc2C)n1	none (no result: HIF activator)
CCn1c(=N)n(CC(=O)OC)c2ccccc21	none
Fc1ccc(-c2csc3ncnc(N4CCN(c5ccccc5)CC4)c23)cc1	none
O=C(N/N=C/c1cc(Cl)ccc1O)c1ccncc1	HIF activator 26
O=C1COc2ccccc2C(c2nnnn2-c2ccc3ccccc3c2)N1C1CC1 (stereo not given)	none (no result: AHR activator, Yeast superoxide, HIF activator)
O=C1NC[C@@H](CCCCN2C[C@H](Cc3ccc(O)cc3)N(CCc3ccccc3)C(=O)C2=O)N(CCc2ccc(O)cc2)C1=O	none (no result: AHR activator, Yeast superoxide, HIF activator)
COc1ccc(OC)c(C(=O)Nc2ccc3[nH]ccc3c2)c1	AHR activator 50
CCOc1ncccc1C(=O)Nc1cccc(-c2nnc3n2CCCCC3)c1	AHR activator 47.1
O=C(COc1cccc2c1CCNC2=O)Nc1cccc(F)c1	AHR activator 49.1
CC(=O)c1ccc(NC(=O)CN2CCN(c3ncccn3)CC2)cc1	none
CCCOc1ccc(/C=C/C(=O)N2CCN(C(=O)c3ccco3)CC2)cc1OC	none (no result: AHR activator, Yeast superoxide, HIF activator)
CCC(=O)NC(c1cccs1)c1ccc2cccnc2c1O (stereo not given)	HIF activator 196.1
CCN(CC)C(=O)Cn1c2ccccc2c2nc3n(c(=O)c21)CCS3	none (no result: AHR activator, Yeast superoxide, HIF activator)
O=C(C1=NN[C@@H]2C(=O)N(c3cccc(F)c3)C(=O)[C@H]12)C(c1ccccc1)c1ccccc1	none
O=C(Nc1ccc(Cl)cc1)Nc1ccccc1Sc1ncc([N+](=O)[O-])s1	AHR activator 66
CC(C)C(N)c1csc(NC(=O)Nc2ccccc2C(C)(C)C)n1 (stereo not given)	none (no result: AHR activator, Yeast superoxide, HIF activator)
Cc1ccccc1NC(=O)/C(C#N)=C/c1ccsc1	AHR activator 70
Cc1ccccc1-c1nnc(CN2CCN(C(=O)c3ccco3)CC2)o1	none
Cc1cc(C)n(-c2nc(C)nc3c2cnn3-c2ccccc2)n1	AHR activator 49
COc1cc(C(=O)Oc2ccccc2/C=N/NC(=O)c2ccc(Cl)cc2Cl)cc(OC)c1OC	AHR activator 59.4
Cc1cc(C)n2nc(C(=O)OCC(=O)Nc3cc(S(=O)(=O)N4CCOCC4)ccc3Cl)nc2n1	none (no result: AHR activator, Yeast superoxide, HIF activator)
COc1ccccc1-c1cc(C(F)(F)F)nc(S(=O)(=O)CCCC(=O)N2CCCCC2C)n1 (stereo not given)	HIF activator 11
O=C(N/N=C/c1cc2cc3c(cc2nc1Cl)OCO3)c1ccncc1	AHR activator 64, HIF activator 345
O=C(Nc1ccc2nc(-c3cccnc3)[nH]c2c1)c1ccco1	none
O=C(Nc1cccnc1)Nc1cccc([N+](=O)[O-])c1	AHR activator 76.7
Cc1c(/C=N/Nc2nc3ccccc3[nH]2)c2ccccc2n1C	AHR activator 108
O=C(NNC(=O)c1ccc2nonc2c1)Nc1ccc(Cl)cc1	AHR activator 77.2
COc1ccc2c(c1)[C@]1(C(=O)N2C)C2=C(CCCC2=O)Oc2cc(C)oc(=O)c21	none (no result: AHR activator, Yeast superoxide, HIF activator)
Cc1cc(NS(C)(=O)=O)c(=O)n(Cc2cccc(F)c2)c1	HGIII-sPLA2 inh 23 (no result: AHR activator, Yeast superoxide)
Cn1c(/C(C#N)=C(\O)c2ccc(Cl)s2)nc2ccccc21	AHR activator 64.9
COc1cc2c(cc1NC(=O)CSc1nnc(-c3ccccc3C)n1Cc1ccco1)oc1ccccc12	none (no result: AHR activator, Yeast superoxide, HIF activator)
C=CCOc1c(Br)cc(CNn2c(C)n[nH]c2=S)cc1OC	AHR activator 48
CCCn1c(/C=N/Nc2nc3ccccc3[nH]2)nc2ccccc21	HGIII-sPLA2 inh 31 (no result: AHR activator, Yeast superoxide, HIF activator)
CCOc1cc(NC(=S)NC)c(OCC)cc1NC(=O)c1ccc(OC)cc1	none
COC(=O)C1=C2c3[nH]c4ccccc4c3CCN2C(=O)CC1	AHR activator 54.4
CCOC(=O)CCCNC(=O)OC1CC2CC1[C@H]1CCCCN1[C@H]2C (stereo not given in full)	none (no result: AHR activator, Yeast superoxide, HIF activator)
COC(=O)[C@]12C[C@H](CC(=O)N3CCN(C(=O)c4ccco4)CC3)C(=O)N(CCc3ccc(OC)c(OC)c3)C1=C[C@H](C(C)(C)C)O[C@@H]2C	none (no result: AHR activator, Yeast superoxide, HIF activator)
COc1ccccc1CCn1cnc2c3cc(C)ccc3n(C)c2c1=O	AHR activator 68
COCCCN1C(=O)[C@H](CC(=O)NCCc2ccccc2OC)[C@]2(C(=O)OC)CCCCC=C12	none (no result: AHR activator, Yeast superoxide, HIF activator)
CC(C)(C)NC(=O)c1cc(Cl)ccc1[N+](=O)[O-]	none
N#CCc1nn(Cc2ccc(F)cc2)c(=O)c2ccccc12	none
Cc1cc(NC(=O)CSc2nc(-c3ccccc3)nc3c2c(=O)n(C)c(=O)n3C)no1	none
N#CCC(=O)N/N=C\c1cccc(OC/C=C/c2ccccc2)c1	none
O=C(CSc1nc2ccccc2s1)NNC(=S)Nc1ccccc1	none
CC(C)(C)c1ccc(O)c(N)c1	AHR activator 48.0 (no result: PLCb3 inh, HGIII-sPLA2 inh, PLC-gamma1 inh)
CCC1CCCCN1CCCNC(=O)CCC(=O)N1CC(C)Oc2ccccc21 (stereo not given)	none
C=C(C)C1CC=C(C)/C(=N\NC(=S)Nc2ccc(C)cc2)C1 (stereo not given)	AHR activator 48
COc1ccc(NC(=O)Nc2ccc(Br)cn2)cc1	HIF activator 40
CCCCN1C(=O)N(c2ccccc2Cl)C(C)(O)CC1(C)C (stereo not given)	none
Cc1ccccc1Cn1cc(NC(=O)c2cc(C3CC3)on2)cn1	AHR activator 74
Cc1ccc(C2(c3ccc(C)cc3)CC2C(=O)Nc2ccc([N+](=O)[O-])cc2O)cc1 (stereo not given)	AHR activator 59, PLCb3 inh 12
Cc1ccc(C(=O)c2coc3c2C(=O)C(=O)c2ccccc2-3)cc1	AHR activator 50
COC(=O)c1cc2nc(-c3ccccc3)cc(C)n2n1	none
Cc1ccc(C(=O)c2c(C)oc3c2C(=O)C(=O)c2ccccc2-3)cc1	none (no result: PLCb3 inh, HGIII-sPLA2 inh, PLC-gamma1 inh)
NC(=O)CSc1nnc(-c2ccc(O)cc2)n1Cc1ccco1	none
COc1ccc(-c2cc(C(F)(F)F)nc(S(=O)(=O)CCCC(=O)Nc3cc(C)on3)n2)cc1OC	HIF activator 12 (no result: AHR activator, Yeast superoxide)
CCCn1c(SCC(=O)c2c(C)[nH]c(C)c2C(=O)OCC)nc2ccccc21	none
CCOc1ccccc1C(=O)NC(C)c1ccc(-n2ccnc2)cc1 (stereo not given)	AHR activator 64.7
